# Screening data: PubChem BioAssay, National Center for Advancing Translational Sciences (NCATS)
# Cycloheximide cs – counter-screen hit for Shiga toxin inhibitors, cycloheximide | max response, % | cell reporter, cycloheximide protein synthesis inhibition counterscreen | AID 2314 | 12% of 300,000 active; in the data active = max response mostly above about 13%, no sharp cut-off; inactive = mostly below about 14%; also: read at 38.3 µM for the half of the compounds with a filed dose
# AmpC inh no detg – AmpC beta-lactamase inhibition without detergent | 0.52% of 330,000 active | P00811 | AmpC nitrocefin hydrolysis, absorbance 480 nm, 0.0001% Triton | Potency, µM (series often up to 57.1 µM), usual class: inhibitors; also: nearly all actives have a fitted effect of over 20% in size
# Target sequence (P00811 whole entry, looked up): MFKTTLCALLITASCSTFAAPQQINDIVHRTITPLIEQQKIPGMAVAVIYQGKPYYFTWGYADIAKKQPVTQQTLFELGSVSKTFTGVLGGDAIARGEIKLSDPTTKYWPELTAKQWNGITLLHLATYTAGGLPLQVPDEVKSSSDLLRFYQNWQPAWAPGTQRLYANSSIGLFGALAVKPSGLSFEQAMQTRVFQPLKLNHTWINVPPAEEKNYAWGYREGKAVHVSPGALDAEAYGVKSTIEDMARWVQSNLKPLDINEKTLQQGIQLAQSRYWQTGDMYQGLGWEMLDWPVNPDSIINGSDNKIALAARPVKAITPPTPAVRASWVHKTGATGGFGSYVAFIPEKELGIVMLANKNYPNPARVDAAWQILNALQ
#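 20 mM phosphate pH 7.0 + 0.01% (detergent screen) or 0.0001% Triton X-100; 5.3 nM AmpC reagent; cpd preinc 15 min RT; nitrocefin (800 uM stock) to start; A480 q20 s × 4 min; Activity was normalised to no-enzyme and no-compound control wells.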
# AmpC inh detg – AmpC beta-lactamase inhibition with detergent present; P00811; AmpC hydrolysis of nitrocefin, absorbance 480 nm, 0.01% Triton; Potency, µM (titrated, usually from 114 µM), hits mostly inhibitors; 0.041% of 370,000 active; also: nearly all actives have a fitted effect of over 25% in size
#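 20 mM phosphate pH 7.0 + 0.01% (detergent screen) or 0.0001% Triton X-100; 5.3 nM AmpC reagent; cpd preinc 15 min RT; nitrocefin (800 uM stock) to start; A480 q20 s × 4 min; Activity was normalised to no-enzyme and no-compound control wells.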
# Shiga inhibitor – blocks Shiga toxin action in Vero cells; 9.2% of 290,000 active; inhibition, % at 38.7 µM; Vero cells, Shiga toxin protein synthesis inhibition reporter; in the data active = inhibition mostly above about 28%, no sharp cut-off; inactive = mostly below about 43%
# AMA1-RON2 inh – AMA1-RON2 (P. falciparum) interaction inhibition; Potency, µM (doses to about 58.2 µM), actives largely listed as inhibitors; 0.2% of 360,000 active; AlphaScreen AMA1-biotinylated RON2 peptide binding; also: nearly all actives have a fitted effect of over 45% in size
#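 AMA1 (3D7) with his tag at 25 nM final met compounds first, then biotinylated RON2 peptide at 25 nM; detection used donor plus acceptor beads, 10 µg/mL apiece, read by AlphaScreen after 30 min at room temperature.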
# SARS PLP yeast – SARS-CoV PLP inhibition in yeast | S. cerevisiae expressing SARS-CoV PLpro, growth rescue | 0.19% of 330,000 active | Potency, µM (series often up to 32.9 µM), usual class: activators | AID 485353; calls by dose curve; also: nearly all actives have a fitted effect of over 55% in size
# A number is an active result; 0 = inactive; ? = inconclusive; - = not tested or not shown; [ ] = remark or other dose. The sample as a whole holds a higher share of hits than the screen did. Unless noted, calls follow the shape of the dose curve; as a rule, active = well fitted curve in the direction sought with a large enough effect; inconclusive = small, poorly fitted or top-dose-only effect, or another doubt; inactive = no such curve, though single readings can be large; an effect the other way counts as inactive or inconclusive.
SMILES,Cycloheximide cs,AmpC inh no detg,AmpC inh detg,Shiga inhibitor,AMA1-RON2 inh,SARS PLP yeast
COCC(=O)Nc1ccc(-c2cn3cccnc3n2)cc1,27,0,0,0,0,0
O=C(NNc1nc2ccc(F)cc2s1)c1cccc(F)c1,42.0,0,0,85.0,0,0
COc1ccccc1NC(=O)c1csc2c1CCCC2,0,0,0,0,0,0
CSc1ncccc1C(=O)OCc1ccc(C#N)cc1,0,0,?,0,0,0
Cn1c(C(=O)c2ccccc2)nc2ccccc21,26,0,0,58,0,0
CCOC(=O)c1ccc(NC(=O)Nc2ccon2)cc1,31,0,0,66,0,0
Cn1c(=O)[nH]c(=O)c2c1nc(Br)n2Cc1ccccc1Cl,0,0,0,0,0,0
CC(O)C(NC(=O)OCc1ccccc1)C(=O)OCc1ccccc1 (stereo not given),-,0,?,-,0[11.6 µM],0
CCOC(=O)N1CCC2(CC1)NCCc1c2[nH]c2ccccc12,0,0,0,0,0,0
COCCCNC(=S)NNC(=S)Nc1ccccc1,27,0,0,40,0,0
CC1CCC/C(=C\Nc2ccc3c(c2)OCO3)C1=O (stereo not given),32.7,0,0,51.2,0,0
COc1cc(/C=N/NC(=S)NCCN2CCOCC2)cc(OC)c1O,19,0,0,77,0,0
CC(=O)NCCSc1ccc(S(=O)(=O)N2CCCC2)cn1,-,0,0,-,0,0
Cc1nc2ccccn2c1C(=O)N/N=C/c1cc(C)n(-c2ccc(Br)cc2)c1C,16,0,0,0,0,0
CCC(C)S(=O)(=O)c1oc(-c2ccc(F)cc2)nc1S(=O)(=O)c1ccc(F)cc1 (stereo not given),-,-,0,-,-,-
O=C(NCc1ccccc1Cl)c1cc2ccccc2o1,-,-,0,-,-,-
COc1cc(OC)cc(C(=O)Nc2ccc3oc(-c4ccccc4C)nc3c2)c1,-,-,0,-,-,-
CCOC(=O)C1(Cc2ccc(OC)cc2)CCN(C(=O)CN2CCCCC2=O)CC1,17,0,0,26,0,0
CCOC(=O)N1CCN(Cc2nc(-c3ccccc3)no2)CC1,0,0,0,61.6,0,0
CC(C)OC(=O)c1cc(C(=O)c2cc(F)ccc2O)coc1=N,0,0,0,0,0,0
Cn1cc(C(=O)N/N=C/c2ccc3c(c2)OCO3)c2ccccc21,39.8,0,0,57.9,0,0
O=C(CSc1nnc(C2COc3ccccc3O2)o1)N1CCOCC1 (stereo not given),0,0,0,0,0,0
COc1cc([N+](=O)[O-])ccc1N/C=C/C(=O)c1cccs1,27,0,0,60,0,0
O/C(=C\c1ccc2ccccc2n1)c1ccncc1,-,0,0,-,0,0
COc1ccc(Cl)cc1NC(=S)NNC(=O)c1cccnc1,0,0,0,0,0,0
SMILES,Cycloheximide cs,AmpC inh no detg,AmpC inh detg,Shiga inhibitor,AMA1-RON2 inh,SARS PLP yeast
O=C(N=Nc1c(O)[nH]c2ccccc12)c1ccc(CN2CCOCC2)cc1,0,0,0,0,0,0
O=C(CSc1nc2[nH]c(=O)cc(O)c2s1)NCCc1ccccc1,-,0,0,-,0,0
CC(=O)N1CCc2cc(C(=O)CN3CCN(c4ccccn4)CC3)ccc21,37,0,0,77,0,0
Cc1cn2c(=O)cc(COC(=O)COc3ccccc3C)nc2s1,-,-,0,-,-,-
O=C(Nc1cnc2sccn2c1=O)c1ccccc1Cl,39.8,0,0,0,0,0
COc1ccc(C=NNC(=S)NN=Cc2ccc(OC)c(OC)c2)cc1OC,-,-,-,-,0,-
CCCNC(=O)C1CCC(Cn2c(=O)c3sccc3n(CC(=O)N3CCC(C)CC3)c2=O)CC1 (stereo not given),-,-,0,-,-,-
CCN(c1ccc(OC)cc1)S(=O)(=O)c1ccc2c(c1)NC(=O)CS2,34,0,0,0,0,?
CCC(=O)Nc1cccc(-n2nnnc2SCC(=O)NCc2ccco2)c1,0,0,?,0,0,0
CCc1ccc2c(c1)C1(C(=O)N2)N2CCCC2C(C(=O)c2ccc3ccccc3c2)C12C(=O)Nc1ccccc12 (stereo not given),46,0,0,65,0,0
O=C(CCn1cnc2ccccc21)N/N=C/c1ccccc1O,24,0,0,60,0,0
CCC(=O)N1CCc2cc(Br)cc(S(=O)(=O)N3CCCC(C(=O)Nc4ccc(CC)cc4)C3)c21 (stereo not given),-,-,0,-,-,-
